According to PubChem BioAssay AID1159580 (chemical genetic matrix, 2015):
Where “and” joins values, the source holds several entries; their conditions need not be identical. Equal values may be shown once. Out of some 5,500 compounds screened, about 2,000 (36%) were called active. Not shown: some 18% with an inconclusive outcome. Rule as the data show it: active = normalized growth mostly below about 0.91 (no sharp cut-off); inconclusive = no clear call, values can overlap the other calls; inactive = mostly above about 0.92. This is one part of the list.

Test: chemical genetic growth profiling, strain panel (AID 1159580);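 also: tested at 20 µM; growth read once vehicle control cultures reached saturation at 30 °C; 1 = growth at the plate median or of vehicle wells; lower values mean less growth of the strain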
Conditions: S. cerevisiae deletion strains, growth OD
[1] = locus YHR030C, strain SLT2, stronger effect = lower value
[2] = locus YHR079C, strain IRE1, stronger effect = lower value
[3] = locus YJL095W, strain BCK1, stronger effect = lower value
[4] = locus YJR066W, strain TOR1, stronger effect = lower value
[5] = locus YLR113W, strain HOG1, stronger effect = lower value
[6] = locus YNL183C, strain NPR1, stronger effect = lower value
[7] = locus YOR231W, strain MKK1, stronger effect = lower value
[8] = locus YPL256C, strain CLN2, stronger effect = lower value

Measured: normalized growth

CC(C)(C)CC(C)(C)c1ccc(OCCOCC[N+](C)(C)Cc2ccccc2)cc1
0.912 (inactive) and 0.258 (active): [3]
0.995 (inactive) and 0.14 (active): [1]
active: locus YAL021C, strain ccr4, stronger effect = lower value 0.0688 | locus YAL026C, strain drs2, stronger effect = lower value 0.0657 | locus YAL030W, strain snc1, stronger effect = lower value 0.0593 | locus YBL061C, strain skt5, stronger effect = lower value 0.0642 | locus YBR009C, strain hhf1, stronger effect = lower value 0.0641 | locus YBR021W, strain FUR4, stronger effect = lower value 0.749 | locus YBR023C, strain chs3, stronger effect = lower value 0.0641 | locus YBR171W, strain sec66, stronger effect = lower value 0.0804 | locus YBR231C, strain swc5, stronger effect = lower value 0.0684 | locus YBR279W, strain paf1, stronger effect = lower value 0.0627 | locus YCL011C, strain gbp2, stronger effect = lower value 0.0631 | locus YCL016C, strain dcc1, stronger effect = lower value 0.0699 | locus YCL069W, strain vba3, stronger effect = lower value 0.0614 | locus YCR088W, strain abp1, stronger effect = lower value 0.0617 | locus YDL005C, strain med2, stronger effect = lower value 0.0736 | locus YDL040C, strain nat1, stronger effect = lower value 0.0719 | locus YDR001C, strain nth1, stronger effect = lower value 0.0593 | locus YDR069C, strain doa4, stronger effect = lower value 0.0664 | locus YDR137W, strain rgp1, stronger effect = lower value 0.0931 | locus YDR159W, strain sac3, stronger effect = lower value 0.1 | locus YDR195W, strain ref2 0.158 | locus YDR297W, strain sur2, stronger effect = lower value 0.0635 | locus YDR334W, strain swr1, stronger effect = lower value 0.0662 | locus YDR335W, strain msn5, stronger effect = lower value 0.0594 | locus YDR392W, strain spt3, stronger effect = lower value 0.0804 | locus YEL003W, strain gim4, stronger effect = lower value 0.0568 | locus YEL037C, strain rad23, stronger effect = lower value 0.0591 | locus YEL061C, strain CIN8 (second series), stronger effect = lower value 0.0651 | locus YER015W, strain faa2, stronger effect = lower value 0.0671 | locus YER016W, strain bim1, stronger effect = lower value 0.0697 | locus YER111C, strain swi4, stronger effect = lower value 0.0727 | locus YER155C, strain BEM2 (second series), stronger effect = lower value 0.0937 | locus YFR010W, strain ubp6, stronger effect = lower value 0.0726 | locus YGL167C, strain pmr1, stronger effect = lower value 0.837 | locus YGL173C, strain kem1, stronger effect = lower value 0.0679 | locus YGL227W, strain vid30, stronger effect = lower value 0.0676 | locus YGL240W, strain doc1, stronger effect = lower value 0.0832 | locus YGL253W, strain hxk2, stronger effect = lower value 0.058 | locus YHR013C, strain ard1, stronger effect = lower value 0.119 | locus YHR027C, strain rpn1, stronger effect = lower value 0.0623 | [2] 0.167 | locus YHR142W, strain chs7, stronger effect = lower value 0.0755 | locus YJL092W, strain hpr5, stronger effect = lower value 0.0645 | locus YJL095W, strain BCK1 (second series), stronger effect = lower value 0.0585 | locus YJL115W, strain asf1, stronger effect = lower value 0.0787 | locus YJL129C, strain trk1, stronger effect = lower value 0.079 | locus YJL154C, strain vps35, stronger effect = lower value 0.0655 | locus YJL164C, strain tpk1, stronger effect = lower value 0.0649 | locus YJL166W, strain qcr8, stronger effect = lower value 0.0654 | locus YJL187C, strain SWE1, stronger effect = lower value 0.0616 | [4] 0.791 | locus YKL160W, strain elf1, stronger effect = lower value 0.0818 | locus YKR001C, strain vps1, stronger effect = lower value 0.686 | locus YKR026C, strain gcn3, stronger effect = lower value 0.0715 | locus YKR091W, strain srl3, stronger effect = lower value 0.0677 | locus YLL001W, strain dnm1, stronger effect = lower value 0.064 | locus YLL026W, stronger effect = lower value 0.059 | locus YLL041C, strain sdh2, stronger effect = lower value 0.0644 | locus YLR027C, strain aat2, stronger effect = lower value 0.0617 | [5] 0.166 | locus YLR221C, strain rsa3, stronger effect = lower value 0.0654 | locus YLR258W, strain gsy2, stronger effect = lower value 0.0637 | locus YLR262C, strain YPT6 (second series), stronger effect = lower value 0.0738 | locus YLR320W, strain mms22, stronger effect = lower value 0.08 | locus YLR342W, strain FKS1, stronger effect = lower value 0.0831 | locus YLR357W, strain rsc2, stronger effect = lower value 0.132 | locus YLR370C, strain arc18, stronger effect = lower value 0.0619 | locus YLR384C, strain iki3, stronger effect = lower value 0.0611 | locus YML120C, strain ndi1, stronger effect = lower value 0.0599 | locus YMR058W, strain fet3, stronger effect = lower value 0.0666 | locus YMR125W, strain sto1, stronger effect = lower value 0.0985 | locus YMR129W, stronger effect = lower value 0.0605 | locus YMR205C, strain PFK2, stronger effect = lower value 0.112 | locus YMR231W, strain pep5, stronger effect = lower value 0.0717 | locus YNL071W, strain lat1, stronger effect = lower value 0.0629 | [6] 0.73 | locus YNL209W, strain ssb2, stronger effect = lower value 0.0644 | locus YNL248C, strain rpa49, stronger effect = lower value 0.0829 | locus YNL322C, strain KRE1 (second series), stronger effect = lower value 0.0768 | locus YNR049C, strain mso1, stronger effect = lower value 0.0601 | locus YOR001W, strain rrp6, stronger effect = lower value 0.0755 | locus YOR070C, strain gyp1, stronger effect = lower value 0.0589 | locus YOR080W, strain dia2, stronger effect = lower value 0.0709 | locus YOR083W, strain WHI5, stronger effect = lower value 0.0783 | locus YOR106W, strain vam3, stronger effect = lower value 0.0737 | [7] 0.451 | locus YOR265W, strain rbl2, stronger effect = lower value 0.0618 | locus YOR270C, strain vph1, stronger effect = lower value 0.103 | locus YOR290C, strain snf2, stronger effect = lower value 0.0712 | locus YPL051W, strain arl3, stronger effect = lower value 0.0738 | locus YPL078C, strain atp4, stronger effect = lower value 0.0749 | locus YPL106C, strain sse1, stronger effect = lower value 0.108 | locus YPL240C, strain hsp82, stronger effect = lower value 0.0673 | [8] 0.347
inactive: locus YAL013W, strain DEP1, stronger effect = lower value 0.983 | locus YBR229C, strain ROT2, stronger effect = lower value 1.02 | locus YCL029C, strain bik1, stronger effect = lower value 0.986 | locus YDL035C, strain GPR1, stronger effect = lower value 1.01 | locus YDL074C, strain BRE1, stronger effect = lower value 0.954 | locus YDL101C, strain DUN1, stronger effect = lower value 0.988 | locus YDL134C, strain PPH21, stronger effect = lower value 0.995 | locus YDL185W, strain tfp1, stronger effect = lower value 1 | locus YDL192W, strain arf1, stronger effect = lower value 0.976 | locus YDR101C, strain arx1, stronger effect = lower value 0.991 | locus YDR150W, strain NUM1, stronger effect = lower value 1 | locus YDR162C, strain NBP2, stronger effect = lower value 0.911 | locus YDR318W, strain mcm21, stronger effect = lower value 0.997 | locus YDR388W, stronger effect = lower value 1 | locus YDR502C, strain sam2, stronger effect = lower value 0.988 | locus YEL061C, strain CIN8, stronger effect = lower value 0.999 | locus YER110C, stronger effect = lower value 0.992 | locus YER155C, strain BEM2, stronger effect = lower value 1.03 | locus YER167W, strain BCK2, stronger effect = lower value 1.02 | locus YGL078C, strain dbp3, stronger effect = lower value 0.988 | locus YGL086W, strain mad1, stronger effect = lower value 0.984 | locus YGL248W, strain PDE1, stronger effect = lower value 0.99 | locus YGR078C, strain PAC10, stronger effect = lower value 0.917 | locus YGR135W, strain pre9, stronger effect = lower value 0.994 | locus YGR252W, strain gcn5, stronger effect = lower value 0.98 | locus YHR079C, strain IRE1 (second series), stronger effect = lower value 0.991 | locus YHR094C, strain hxt1, stronger effect = lower value 0.985 | locus YHR129C, strain ARP1, stronger effect = lower value 0.994 | locus YHR200W, strain rpn10, stronger effect = lower value 0.993 | locus YIL066C, strain RNR3, stronger effect = lower value 0.994 | locus YIL073C, strain SPO22, stronger effect = lower value 0.865 | locus YIL125W, strain kgd1, stronger effect = lower value 0.991 | locus YIR030C, strain dcg1, stronger effect = lower value 0.985 | locus YJL134W, strain LCB3, stronger effect = lower value 1 | locus YJL168C, strain set2, stronger effect = lower value 0.999 | locus YJL187C, strain SWE1 (second series), stronger effect = lower value 0.989 | locus YJR043C, strain POL32, stronger effect = lower value 1.03 | locus YKL009W, strain mrt4, stronger effect = lower value 0.965 | locus YKL068W, stronger effect = lower value 1.01 | locus YKL085W, strain MDH1 (second series), stronger effect = lower value 1 | locus YKL085W, strain MDH1, stronger effect = lower value 1 | locus YLR039C, strain RIC1, stronger effect = lower value 0.781 | locus YLR058C, strain SHM2, stronger effect = lower value 0.996 | locus YLR102C, strain apc9, stronger effect = lower value 0.992 | locus YLR262C, strain YPT6, stronger effect = lower value 0.832 | locus YLR268W, strain sec22, stronger effect = lower value 0.974 | locus YLR330W, strain CHS5, stronger effect = lower value 0.993 | locus YLR342W, strain FKS1 (second series), stronger effect = lower value 0.998 | locus YLR371W, strain rom2, stronger effect = lower value 0.992 | locus YLR418C, strain cdc73, stronger effect = lower value 0.871 | locus YML016C, strain PPZ1, stronger effect = lower value 1.01 | locus YML032C, strain rad52, stronger effect = lower value 0.99 | locus YML124C, strain tub3, stronger effect = lower value 0.989 | locus YMR078C, strain ctf18, stronger effect = lower value 0.986 | locus YMR223W, strain ubp8, stronger effect = lower value 0.989 | locus YMR263W, strain SAP30, stronger effect = lower value 0.991 | locus YMR307W, strain GAS1, stronger effect = lower value 1.06 | locus YNL067W, strain RPL9B, stronger effect = lower value 0.977 | locus YNL233W, strain BNI4, stronger effect = lower value 0.984 | locus YNL250W, strain rad50, stronger effect = lower value 0.989 | locus YNL271C, strain bni1, stronger effect = lower value 0.978 | locus YNL298W, strain CLA4, stronger effect = lower value 1.01 | locus YNL307C, strain MCK1, stronger effect = lower value 0.937 | locus YNR052C, strain pop2, stronger effect = lower value 0.99 | locus YOL006C, strain TOP1, stronger effect = lower value 0.864 | locus YOL012C, strain htz1 1.63 | locus YOL147C, strain pex11, stronger effect = lower value 0.985 | locus YOR061W, strain CKA2, stronger effect = lower value 1.01 | locus YOR069W, strain VPS5, stronger effect = lower value 1.01 | locus YOR136W, strain idh2, stronger effect = lower value 0.986 | locus YOR144C, strain elg1, stronger effect = lower value 0.996 | locus YOR184W, strain ser1, stronger effect = lower value 0.954 | locus YOR316C, strain cot1, stronger effect = lower value 0.992 | locus YPL055C, strain LGE1, stronger effect = lower value 0.98 | locus YPL241C, strain CIN2, stronger effect = lower value 1 | locus YPR119W, strain clb2, stronger effect = lower value 0.984 | locus YPR141C, strain kar3, stronger effect = lower value 0.988 | locus YPR163C, strain tif3, stronger effect = lower value 0.981 | locus YPR167C, strain met16, stronger effect = lower value 1.01 | strain wtn01, stronger effect = lower value 0.997

C[N+](C)(CCOc1ccccc1)Cc1ccccc1
inactive: [1] 0.888 | [7] 0.887
active: [2] 0.844 | [3] 0.869 | [4] 0.799 | [5] 0.805 | [6] 0.788 | [8] 0.812
